# Laboratory results published in paper PMC5540273 (PLoS ONE, 2017).
# Several values for one entry are separate records, joined by “and”; a condition that tells them apart may be missing. Equal entries are not always repeated. Where two headings read alike, the source gives them in different places.
# Key:
# [1] = test system: DMPK; conditions: concentration: 1 μM, replicates: in singlicate, n = 1
# [2] = test system: T1, DRAK1; conditions: concentration: 1 μM, replicates: in singlicate, n = 1
# T1 construct: gene STK17A
# [3] = test system: T2, DRAK2; conditions: concentration: 1 μM, replicates: in singlicate; n = 1
# T2 construct: gene STK17B
# [4] = test system: DYRK1A; conditions: concentration: 1 μM, replicates: in singlicate; n = 1
# [5] = test system: DYRK1B; conditions: concentration: 1 μM, replicates: in singlicate, n = 1
# [6] = test system: DYRK2; conditions: concentration: 1 μM, replicates: in singlicate, n = 1
# [7] = test system: EGFR; conditions: concentration: 1 μM, replicates: in singlicate, n = 1
# [8] = test system: EIF2AK1; conditions: concentration: 1 μM, replicates: in singlicate; n = 1
# [9] = test system: EPHA1; conditions: concentration: 1 μM, replicates: in singlicate, n = 1
# [10] = test system: EPHA2; conditions: concentration: 1 μM, replicates: in singlicate, n = 1
# [11] = test system: EPHA3; conditions: concentration: 1 μM, replicates: in singlicate, n = 1
# [12] = test system: EPHA4; conditions: concentration: 1 μM, replicates: in singlicate, n = 1
# [13] = test system: EPHA5; conditions: concentration: 1 μM, replicates: in singlicate, n = 1
# [14] = test system: EPHA6; conditions: concentration: 1 μM, replicates: in singlicate, n = 1
# [15] = test system: EPHA7; conditions: concentration: 1 μM, replicates: in singlicate, n = 1
# [16] = test system: EPHA8; conditions: concentration: 1 μM, replicates: in singlicate, n = 1
# [17] = test system: EPHB1; conditions: concentration: 1 μM, replicates: in singlicate, n = 1
# [18] = test system: EPHB2; conditions: concentration: 1 μM, replicates: in singlicate, n = 1
# [19] = test system: EPHB3; conditions: concentration: 1 μM, replicates: in singlicate, n = 1
# [20] = test system: EPHB4; conditions: concentration: 1 μM, replicates: in singlicate, n = 1
# 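Also: KINOMEscan kinase panel screen.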
smiles,measurement,setting,value
c1ccc(-c2n[nH]cc2-c2ccnc3ccccc23)nc1 [GW271431],%Inh,[1],2%
same,%Inh,[2],19%
same,%Inh,[3],18%
same,%Inh,[4],17%
same,%Inh,[5],20%
same,%Inh,[6],0%
same,%Inh,[7],35%
same,%Inh,[8],14%
same,%Inh,[9],16%
same,%Inh,[10],4%
same,%Inh,[11],14%
same,%Inh,[12],2%
same,%Inh,[13],0%
same,%Inh,[14],1%
same,%Inh,[15],6%
same,%Inh,[16],9%
same,%Inh,[17],32%
same,%Inh,[18],0%
same,%Inh,[19],7%
same,%Inh,[20],11%
O=c1cc(N2CCOCC2)nc2n(Cc3cccc(C(F)(F)F)c3)ccn12 [GSK2297543],%Inh,[1],9%
same,%Inh,[2],0%
same,%Inh,[3],0%
same,%Inh,[4],6%
same,%Inh,[5],0%
same,%Inh,[6],5%
same,%Inh,[7],25%
same,%Inh,[8],0%
same,%Inh,[9],0%
same,%Inh,[10],13%
same,%Inh,[11],0%
same,%Inh,[12],6%
same,%Inh,[13],0%
same,%Inh,[14],0%
same,%Inh,[15],0%
same,%Inh,[16],2%
same,%Inh,[17],24%
same,%Inh,[18],0%
same,%Inh,[19],3%
same,%Inh,[20],7%
CN1c2ccc(CNc3ccc(F)cc3)cc2-c2c(cnn2C)S1(=O)=O,%Inh,[1],1%
same,%Inh,[2],0%
same,%Inh,[3],0%
same,%Inh,[4],0%
same,%Inh,[5],0%
same,%Inh,[6],0%
same,%Inh,[7],0%
same,%Inh,[8],0%
same,%Inh,[9],0%
same,%Inh,[10],9%
same,%Inh,[11],0%
same,%Inh,[12],0%
same,%Inh,[13],0%
same,%Inh,[14],0%
same,%Inh,[15],0%
same,%Inh,[16],0%
same,%Inh,[17],0%
same,%Inh,[18],17%
same,%Inh,[19],0%
same,%Inh,[20],1%
COc1ccc(Nc2nccc(N3CCC(NC(=O)Nc4cccc(C(C)=O)c4)C3)n2)cc1 (stereo not shown) [GSK1379731],%Inh,[1],0%
same,%Inh,[2],0%
same,%Inh,[3],0%
same,%Inh,[4],23%
same,%Inh,[5],0%
same,%Inh,[6],0%
same,%Inh,[7],15%
same,%Inh,[8],0%
same,%Inh,[9],2%
same,%Inh,[10],4%
same,%Inh,[11],0%
same,%Inh,[12],6%
same,%Inh,[13],0%
same,%Inh,[14],0%
same,%Inh,[15],0%
same,%Inh,[16],9%
same,%Inh,[17],0%
same,%Inh,[18],0%
same,%Inh,[19],9%
same,%Inh,[20],5%
Cl.Nc1ncnc2occ(-c3ccc(NC(=O)Nc4cc(C(F)(F)F)ccc4F)cc3)c12 [SB-707548],%Inh,[1],0%
same,%Inh,[2],0%
same,%Inh,[3],0%
same,%Inh,[4],0%
same,%Inh,[5],0%
same,%Inh,[6],14%
same,%Inh,[7],30%
same,%Inh,[8],0%
same,%Inh,[9],79%
same,%Inh,[10],97.5%
same,%Inh,[11],76%
same,%Inh,[12],93.9%
same,%Inh,[13],91.5%
same,%Inh,[14],99.3%
same,%Inh,[15],98.9%
same,%Inh,[16],99.7%
same,%Inh,[17],96%
same,%Inh,[18],94.4%
same,%Inh,[19],94.7%
same,%Inh,[20],96%
Nc1nc(-c2ccc3c(N)n[nH]c3c2)cc(N2CCCC2)n1 [GSK2227430],%Inh,[1],0%
same,%Inh,[2],73%
same,%Inh,[3],0%
same,%Inh,[4],9%
same,%Inh,[5],4%
same,%Inh,[6],37%
same,%Inh,[7],2%
same,%Inh,[8],0%
same,%Inh,[9],0%
same,%Inh,[10],12%
same,%Inh,[11],3%
same,%Inh,[12],5%
same,%Inh,[13],0%
same,%Inh,[14],6%
same,%Inh,[15],0%
same,%Inh,[16],6%
same,%Inh,[17],0%
same,%Inh,[18],0%
same,%Inh,[19],13%
same,%Inh,[20],10%
Cc1cccc(-c2nc(Nc3ccc4ncsc4c3)c3ccccc3n2)n1 [GW867588],%Inh,[1],0%
same,%Inh,[2],0%
same,%Inh,[3],0%
same,%Inh,[4],3%
same,%Inh,[5],0%
same,%Inh,[6],33%
same,%Inh,[7],2%
same,%Inh,[8],0%
same,%Inh,[9],0%
same,%Inh,[10],0%
same,%Inh,[11],22%
same,%Inh,[12],21%
same,%Inh,[13],6%
same,%Inh,[14],21%
same,%Inh,[15],0%
same,%Inh,[16],4%
same,%Inh,[17],30%
same,%Inh,[18],0%
same,%Inh,[19],22%
same,%Inh,[20],0%
O=C(NCCNc1ccnc(Nc2ccc(F)cc2)n1)Nc1ccccc1F [GSK1379880],%Inh,[1],0%
same,%Inh,[2],0%
same,%Inh,[3],0%
same,%Inh,[4],15%
same,%Inh,[5],6%
same,%Inh,[6],12%
same,%Inh,[7],22%
same,%Inh,[8],0%
same,%Inh,[9],19%
same,%Inh,[10],0%
same,%Inh,[11],0%
same,%Inh,[12],6%
same,%Inh,[13],0%
same,%Inh,[14],0%
same,%Inh,[15],2%
same,%Inh,[16],21%
same,%Inh,[17],38%
same,%Inh,[18],0%
same,%Inh,[19],0%
same,%Inh,[20],0%
CC(C)(CN)c1nc(-c2ccc(Cl)c(O)c2)c(-c2ccncc2)[nH]1.O=C(O)C(F)(F)F [SB-477794],%Inh,[1]; 1 µM,0% and 98.6%
same,%Inh,[2]; 1 µM,0% and 5%
same,%Inh,[3],0%
same,%Inh,[4],0%
same,%Inh,[5]; 1 µM,0% and 5%
same,%Inh,[6]; 1 µM,0% and 5%
same,%Inh,[7]; 1 µM,70% and 47%
same,%Inh,[8],0%
same,%Inh,[9]; 1 µM,97.1% and 95.8%
same,%Inh,[10]; 1 µM,26% and 33%
same,%Inh,[11]; 1 µM,50% and 61%
same,%Inh,[12]; 1 µM,42% and 23%
same,%Inh,[13]; 1 µM,0% and 2%
same,%Inh,[14]; 1 µM,74% and 63%
same,%Inh,[15]; 1 µM,35% and 20%
same,%Inh,[16]; 1 µM,87% and 85%
same,%Inh,[17]; 1 µM,45% and 20%
same,%Inh,[18]; 1 µM,37% and 30%
same,%Inh,[19]; 1 µM,35% and 14%
same,%Inh,[20]; 1 µM,24% and 38%
CN(C1=C(c2ccccc2)C(=O)NC1=O)c1ccccc1 [SB-334860],%Inh,[1],0%
same,%Inh,[2],3%
same,%Inh,[3],0%
same,%Inh,[4],10%
same,%Inh,[5],9%
same,%Inh,[6],10%
same,%Inh,[7],27%
same,%Inh,[8],6%
same,%Inh,[9],6%
same,%Inh,[10],1%
same,%Inh,[11],24%
same,%Inh,[12],6%
same,%Inh,[13],6%
same,%Inh,[14],10%
same,%Inh,[15],2%
same,%Inh,[16],6%
same,%Inh,[17],8%
same,%Inh,[18],20%
same,%Inh,[19],11%
same,%Inh,[20],9%
Cc1c(Cn2c(C)nn3c(=O)cc(N4CCOC(C)C4)nc23)cccc1C(F)(F)F (stereo not shown) [GSK2344444],%Inh,[1],0%
same,%Inh,[2],1%
same,%Inh,[3],0%
same,%Inh,[4],7%
same,%Inh,[5],0%
same,%Inh,[6],24%
same,%Inh,[7],34%
same,%Inh,[8],0%
same,%Inh,[9],0%
same,%Inh,[10],5%
same,%Inh,[11],0%
same,%Inh,[12],3%
same,%Inh,[13],0%
same,%Inh,[14],0%
same,%Inh,[15],3%
same,%Inh,[16],0%
same,%Inh,[17],10%
same,%Inh,[18],46%
same,%Inh,[19],0%
same,%Inh,[20],0%
